# Data from the supplement of paper PMC3545927.
# Some of the results follow. The true hit rate is not given.
# Molecular target: furin, P09958
# Test: furin cleavage Z-score vs untreated control; higher = more cleavage, active = 3.5 or more, inactive = 1 or less, 8 variable residues between constant flanks
# Procedure, shortened: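 Purified furin cleaved 8-mer peptides that were fused to a cDNA oligonucleotide and held on magnetic beads by their N-terminus. Each 0.01 ml reaction used a 1:10 enzyme:substrate ratio in 50 mM HEPES pH 7.5 with CaCl2 and NaCl and ran 7.5, 15 or 30 min. Released DNA was adapter-tagged by PCR and sequenced, and read counts gave abundance. The cleavage Z-score came from log counts against furin-free reactions, lowess-adjusted and scaled by median absolute deviation.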
# Chain of furin, P09958 (P09958 whole entry): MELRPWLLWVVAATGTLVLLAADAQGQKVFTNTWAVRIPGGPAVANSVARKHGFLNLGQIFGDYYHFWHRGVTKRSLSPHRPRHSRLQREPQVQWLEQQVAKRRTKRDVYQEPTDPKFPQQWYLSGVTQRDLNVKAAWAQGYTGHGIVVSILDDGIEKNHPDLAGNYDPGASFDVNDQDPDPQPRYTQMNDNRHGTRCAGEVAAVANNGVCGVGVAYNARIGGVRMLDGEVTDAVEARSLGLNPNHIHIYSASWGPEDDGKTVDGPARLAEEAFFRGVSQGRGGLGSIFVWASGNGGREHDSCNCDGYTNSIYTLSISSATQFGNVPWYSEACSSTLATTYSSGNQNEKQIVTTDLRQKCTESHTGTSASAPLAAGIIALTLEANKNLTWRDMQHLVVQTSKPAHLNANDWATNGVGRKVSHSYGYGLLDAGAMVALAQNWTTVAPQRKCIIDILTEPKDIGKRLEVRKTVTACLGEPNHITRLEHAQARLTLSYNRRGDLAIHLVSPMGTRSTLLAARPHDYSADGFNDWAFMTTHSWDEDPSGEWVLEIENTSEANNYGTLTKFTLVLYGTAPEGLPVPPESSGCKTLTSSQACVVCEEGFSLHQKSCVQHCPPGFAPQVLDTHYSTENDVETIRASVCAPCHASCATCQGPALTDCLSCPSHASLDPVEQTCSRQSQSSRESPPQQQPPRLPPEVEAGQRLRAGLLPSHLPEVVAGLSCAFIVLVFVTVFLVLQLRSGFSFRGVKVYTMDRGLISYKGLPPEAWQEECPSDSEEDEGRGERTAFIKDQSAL
Sequence,furin cleavage Z-score (7.5 min),furin cleavage Z-score (15 min),furin cleavage Z-score (30 min)
CAVDGIMHTRAGNASASA [HC1171],1.01,-0.806 (inactive),1.2
CARLHRFWEGAGNASASA [FS-1739],1.61,-1.73 (inactive),0.551 (inactive)
CAALSRVRRAAGNASASA [FS-973],8.87 (active),9.48 (active),6.93 (active)
CAALSRTARAAGNASASA [FS-1510],8.19 (active),7.7 (active),6.47 (active)
CALTQRTARAAGNASASA [FS-59],6.17 (active),5.48 (active),5.53 (active)
CAPLGGAARAAGNASASA [HC232],-0.625 (inactive),-0.427 (inactive),-0.526 (inactive)
CASTPCSAHAAGNASASA [HC2563],1.54,0.374 (inactive),-0.524 (inactive)
CASTALAELAAGNASASA [HC1331],-1.46 (inactive),-0.668 (inactive),0.259 (inactive)
CASTARLARAAGNASASA [FS-1287],5.91 (active),8.42 (active),8.27 (active)
CAVPASAYQVAGNASASA [HC254],0.602 (inactive),-1.58 (inactive),-0.419 (inactive)
CAEVLTSTWVAGNASASA [HC2185],0.631 (inactive),-0.524 (inactive),0.492 (inactive)
CASTARIRRNAGNASASA [FS-198],11.3 (active),11.2 (active),10.4 (active)
CAALGRKARAAGNASASA [FS-115],6.64 (active),6.76 (active),5.64 (active)
CAHIARALRNAGNASASA [FS-662],0.331 (inactive),1.47,0.623 (inactive)
CASHSRVRRAAGNASASA [FS-294],11.4 (active),9.7 (active),7.37 (active)
CAALGINAVAAGNASASA [HC865],0.253 (inactive),0.918 (inactive),-1.14 (inactive)
CASTPCSAHNAGNASASA [HC2581],-0.0473 (inactive),1.28,-0.895 (inactive)
CAFDEMEECSAGNASASA [HC1013],0.602 (inactive),0.715 (inactive),0.322 (inactive)
CARIVRSLMPAGNASASA [FS-2956],6.15 (active),8.67 (active),10.9 (active)
CAHIFRKRRPAGNASASA [FS-439],-0.371 (inactive),-0.427 (inactive),-0.596 (inactive)
CARHLRSLEPAGNASASA [FS-2420],5.02 (active),6.47 (active),5.66 (active)
CAREHRSGEPAGNASASA [FS-2004],-1.1 (inactive),-0.712 (inactive),-1.7 (inactive)
CARKNRSHIPAGNASASA [FS-1730],0.266 (inactive),-0.138 (inactive),-0.417 (inactive)
CARQERNKRFAGNASASA [FS-711],8.02 (active),9.31 (active),10.8 (active)
CAAQAREKRFAGNASASA [FS-1511],6.88 (active),8.08 (active),8.04 (active)
CARHLRSKVTAGNASASA [FS-1955],-0.109 (inactive),-0.365 (inactive),0.464 (inactive)
CAEVPCHRPEAGNASASA [HC2412],1.1,0.551 (inactive),-0.217 (inactive)
CAEVICHRPSAGNASASA [HC2344],-0.36 (inactive),-0.916 (inactive),1.17
